FBW7 act – activators of human E3 ligase FBW7. normalized activity (activation), % at 26.1 µM. actives 0.13% (n = 650,000). AID 1259310. AlphaScreen FBW7–phospho-cyclin E peptide binding, activator screen; in the data active = normalized activity above about 1.9%;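 also: purified mutant Fbw7 with reduced substrate affinity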
GPR151 ag – human GPR151 activation; Q8TDV0; PathHunter beta-arrestin GPR151 cells, luminescence; activation, % at 11.2 µM; actives 1% (n = 650,000); AID 1508602; in the data active = activation above about 4.9%;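 also: 0% = median of compound wells and 100% = cells with positive control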
TEAD-YAP block – TEAD-YAP interaction inhibition; HEK-TIYL cells, TEAD-Gal4/YAP UAS-luciferase luminescence; actives 1.4% (n = 640,000); AID 1259422; inhibition, % at 9.12 µM; in the data active = inhibition above about 32%;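 also: 0% = median of test compound wells and 100% = reference inhibitor wells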
MITF inh – inhibitors of human MITF. actives 0.91% (n = 650,000). AlphaScreen MITF homodimerization, bead proximity signal. AID 1259374. inhibition, % at 2.6 µM; in the data active = inhibition above about 50%;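 also: 0% = vehicle wells with protein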
Target sequence (O75030 whole entry, looked up): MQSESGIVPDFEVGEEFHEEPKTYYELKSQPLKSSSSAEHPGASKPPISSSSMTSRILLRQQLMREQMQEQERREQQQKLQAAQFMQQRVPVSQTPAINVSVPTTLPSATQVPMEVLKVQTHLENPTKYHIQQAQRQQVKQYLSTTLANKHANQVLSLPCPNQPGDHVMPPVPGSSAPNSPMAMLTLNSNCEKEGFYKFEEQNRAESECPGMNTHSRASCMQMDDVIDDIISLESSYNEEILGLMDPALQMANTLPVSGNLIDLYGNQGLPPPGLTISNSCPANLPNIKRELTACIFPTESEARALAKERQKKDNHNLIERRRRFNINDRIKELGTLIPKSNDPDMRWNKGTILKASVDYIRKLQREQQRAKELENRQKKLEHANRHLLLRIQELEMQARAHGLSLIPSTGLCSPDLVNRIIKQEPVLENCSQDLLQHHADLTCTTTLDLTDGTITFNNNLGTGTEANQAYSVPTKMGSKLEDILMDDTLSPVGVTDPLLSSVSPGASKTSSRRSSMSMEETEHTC
An asterisk follows results filed as active. Shown are actives, neighbours in structure and some others; about 3.4% of the full set was active somewhere.

Screening CCSc1nc2ccccc2n1Cc1ccccc1C returned FBW7 act 0, GPR151 ag 1, TEAD-YAP block -14 and MITF inh -9.
For O=C(Oc1ccc(OC(=O)c2ccc(Br)o2)c(Cl)c1)c1ccc(Br)o1 the results were FBW7 act 0, GPR151 ag 2, TEAD-YAP block 2 and MITF inh 8.
For c1cc(-n2cnc3c(Nc4ccc5c(c4)OCO5)nc(N4CCC(N5CCOCC5)CC4)nc32)cs1 the results were FBW7 act 0, GPR151 ag -1, TEAD-YAP block 19 and MITF inh 14.
CCOC(=O)C(C#N)C1(O)C(=O)c2ccccc2C1=O (stereo not drawn) was read as FBW7 act 1, GPR151 ag -1, TEAD-YAP block 9 and MITF inh 57*.
Screening O=C(NCc1ccccc1)c1ccc(CN2CCC(Cc3ccccc3)CC2)cc1 returned FBW7 act 0, GPR151 ag -1, TEAD-YAP block 3 and MITF inh 4.
`CC(=O)Nc1ccc(-c2ccnc(Nc3ccc(S(N)(=O)=O)cc3)n2)cc1` gave FBW7 act 0, GPR151 ag 0, TEAD-YAP block -2 and MITF inh -3.
COc1cccc(-n2c(SCC(=O)N3CCN(c4ccccc4OC)CC3)nc3n[nH]c(C)c3c2=N)c1 was read as FBW7 act 0, GPR151 ag 1, TEAD-YAP block 43* and MITF inh 14.
`CC1CCCCC1NC(=O)CN(C)S(=O)(=O)c1ccc2nc(-c3ccccc3)[nH]c2c1` (stereo not drawn) gave FBW7 act 0, GPR151 ag 1, TEAD-YAP block 26 and MITF inh 54*.
CCN1CCN(CC(=O)Nc2ccc(Cl)cc2)C(=O)C1=O was read as FBW7 act 1.9*, GPR151 ag -2, TEAD-YAP block 7 and MITF inh 19.
Cc1cc(-c2cccc3[nH]c(C(F)(F)F)nc23)nn1C(=O)c1ccncc1 was read as FBW7 act 0, GPR151 ag -1, TEAD-YAP block 34* and MITF inh 2.
`CC(=O)Nc1ccc2oc(-c3cccc(C)c3)nc2c1` gave FBW7 act 0, GPR151 ag -8, TEAD-YAP block 62* and MITF inh -11.
For COc1cc(/C=C2\SC(=Nc3ccccc3)NC2=O)ccc1O the results were FBW7 act 0, GPR151 ag -1, TEAD-YAP block 2 and MITF inh 13.
Screening COc1ccc(/C=C2\SC(N)=NC2=O)cc1OCc1ccc(F)cc1 returned FBW7 act 0, GPR151 ag 0, TEAD-YAP block 8 and MITF inh 16.
CCOc1ccc(C(=O)N(Cc2nc(-c3ccc(OC)cc3)no2)C(C)C)cc1OCC was read as FBW7 act 0, GPR151 ag -1, TEAD-YAP block -3 and MITF inh 3.
For COc1ccccc1N=c1scc(-c2ccc(OC)c(OC)c2)n1CCCO the results were FBW7 act 0, GPR151 ag 1, TEAD-YAP block 42* and MITF inh 11.
O=C(NCc1ccccc1)c1ccc2cncc(-c3ccccc3)c2n1 was read as FBW7 act 0, GPR151 ag -1, TEAD-YAP block 66* and MITF inh 60*.
For Cc1ccc(-c2nc(N3CCN(Cc4ccccc4)CC3)c3ccccc3n2)cc1 the results were FBW7 act 0, GPR151 ag 0, TEAD-YAP block 11 and MITF inh 20.
Screening CC(C)CC1(C2CCN(C(=O)C3=CCCC3)CC2)NC(=O)N(Cc2cccs2)C1=O (stereo not drawn) returned FBW7 act 0, GPR151 ag 0, TEAD-YAP block -3 and MITF inh 11.
`COc1ccc(C(=O)Nc2nc(-c3ccc(C(C)C)cc3)cs2)cc1` gave FBW7 act 0, GPR151 ag 0, TEAD-YAP block -2 and MITF inh 7.
`Cc1cccc(-n2c(C)cc(C(=O)OCc3c(C)noc3C)c2C)c1` gave FBW7 act 0, GPR151 ag -1, TEAD-YAP block 41* and MITF inh 8.
CCOC(=O)c1cnn(-c2nc(C)nc3sc(-c4ccccc4)cc23)c1/N=C/N(C)C was read as FBW7 act 0, GPR151 ag 2, TEAD-YAP block 34* and MITF inh 0.
`CN1C(=O)N(C)C(NNC(N)=S)C1NNC(N)=S` (stereo not drawn) gave FBW7 act 0, GPR151 ag 1, TEAD-YAP block 88* and MITF inh 11.
Cc1cccc(N2CC(O)=C(c3nc(-c4ccccc4)cs3)C2=N)c1 was read as FBW7 act 0, GPR151 ag 2, TEAD-YAP block -3 and MITF inh 6.
O=[N+]([O-])c1cc(C(F)(F)F)ccc1N1CCN(C(=S)Nc2cc(C(F)(F)F)ccc2Cl)CC1 was read as FBW7 act 0, GPR151 ag 2, TEAD-YAP block -12 and MITF inh -3.
COc1ccc(NC(=O)c2ccc(NC(=O)CSc3nnc(N)s3)cc2)cc1 was read as FBW7 act 8.2*, GPR151 ag -1, TEAD-YAP block -4 and MITF inh -7.
Screening Cc1ccc(OCC(O)Cn2c(C3CC(=O)N(c4ccccc4F)C3)nc3ccccc32)cc1C (stereo not drawn) returned FBW7 act 1, GPR151 ag 0, TEAD-YAP block 32* and MITF inh 16.
Cc1ccc(Cl)cc1NC(=O)CSc1nc2ccc(NC(=O)Cc3cccc4ccccc34)cc2s1 was read as FBW7 act 0, GPR151 ag 0, TEAD-YAP block 1 and MITF inh 9.
Screening O=[N+]([O-])c1ccc(/C=N/Nc2nc3ccccc3o2)cc1 returned FBW7 act 0, GPR151 ag 1, TEAD-YAP block -24 and MITF inh -12.
Screening O=Cc1ccc(-c2ccc(C(=O)O)c(O)c2)o1 returned FBW7 act 0, GPR151 ag -1, TEAD-YAP block 3 and MITF inh 86*.
For CCOc1ccc(-c2cc(C(=O)N/N=C/c3ccccn3)[nH]n2)cc1 the results were FBW7 act 0, GPR151 ag 1, TEAD-YAP block 34* and MITF inh 21.
CCCCN(C)CCNC(=O)CCCn1c(=S)[nH]c2cc3c(cc2c1=O)OCO3 was read as FBW7 act 0, GPR151 ag -1, TEAD-YAP block 7 and MITF inh 22.
For CCCOC(=O)C1=C(C)NC2=C(C(=O)CC(c3ccc(OC)cc3)C2)C1c1cccc(F)c1 (stereo not drawn) the results were FBW7 act 0, GPR151 ag -1, TEAD-YAP block 15 and MITF inh 2.
COc1ccc(C2Oc3c(OC)cccc3C3CC(c4ccc(C)o4)=NN32)cc1 (stereo not drawn) was read as FBW7 act 0, GPR151 ag 1, TEAD-YAP block 40* and MITF inh 11.
For Cc1ccnc(NC(c2ccc3c(c2)OCO3)c2ccc3cccnc3c2O)c1 (stereo not drawn) the results were FBW7 act 0, GPR151 ag 1, TEAD-YAP block 82* and MITF inh 28.
`Cn1cnnc1SCC(=O)Nc1ccc(C(N)=O)cc1` gave FBW7 act 0, GPR151 ag -1, TEAD-YAP block 33* and MITF inh 10.
`O=C(CSCC(=O)Nc1ccc2nc(SCC(=O)Nc3ccccc3)sc2c1)Nc1ccc2ccccc2c1` gave FBW7 act 0, GPR151 ag -1, TEAD-YAP block 0 and MITF inh 11.
Screening O=C(c1ccccc1)c1cccn1CC(=O)N1CCCC1 returned FBW7 act 0, GPR151 ag 1, TEAD-YAP block 0 and MITF inh 7.
Screening CC(C)c1ccc(NC(=O)c2ccc(N(C)C)cc2)cc1 returned FBW7 act 1, GPR151 ag 0, TEAD-YAP block -46 and MITF inh 6.

High-throughput results (PubChem)
